# High-throughput results from PubChem BioAssay.
# This is a sample that favours compounds with a hit; in the whole collection about 7.4% have one here.
# Rab9 prom act: activates the Rab9 promoter. Huh7 Rab9 promoter-luciferase reporter, luminescence, 24 h. Potency, µM (highest dose often 9.22 µM), inactives show at the top dose activation, negative = inhibition, most hits filed as activators. hit rate 2.8% among 320,000. AID 485297; note: % of control where 0% means no effect; nearly all actives have a fitted effect of over 60% in size
#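 Promoter activation is measured as luciferase luminescence in Huh7 cells stably transfected with a Rab9 promoter–luciferase construct, following 24 h compound exposure at 37 °C and 10 min reagent incubation at ambient temperature.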
# ELG1 genotox: inducers of genotoxicity in HEK293T ELG1-luciferase cells; HEK293T ELG1-luciferase reporter, luminescence, 16 h; Potency, µM (series often up to 46 µM), for inactives: at the highest dose activity change, positive = activation, most hits filed as activators; hit rate 1.3% among 330,000; AID 504466; note: % of control where 0% means no effect; nearly all actives have a fitted effect of over 60% in size
#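 HEK293T cells expressing luciferase-tagged ELG1 were exposed to compound or DMSO vehicle for 16 hr at 37 °C and 5% CO2. Luciferase activity was then measured with ONE-Glo after 30 min at room temperature.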
# FLuc counter: counter-screen for miR-21 project: firefly luciferase inhibitors or activators | P08659 | purified FLuc, Km substrates, luminescence inhibition | Potency, µM (top dose mostly 57.5 µM), for the others: at the top dose activity change, negative = inhibition, most hits filed as inhibitors | hit rate 6.9% among 360,000 | AID 588342;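 note: plate controls were vehicle for no effect and reference inhibitor for full effect; nearly all actives have a fitted effect of over 55% in size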
# Target sequence (P08659 whole entry, looked up): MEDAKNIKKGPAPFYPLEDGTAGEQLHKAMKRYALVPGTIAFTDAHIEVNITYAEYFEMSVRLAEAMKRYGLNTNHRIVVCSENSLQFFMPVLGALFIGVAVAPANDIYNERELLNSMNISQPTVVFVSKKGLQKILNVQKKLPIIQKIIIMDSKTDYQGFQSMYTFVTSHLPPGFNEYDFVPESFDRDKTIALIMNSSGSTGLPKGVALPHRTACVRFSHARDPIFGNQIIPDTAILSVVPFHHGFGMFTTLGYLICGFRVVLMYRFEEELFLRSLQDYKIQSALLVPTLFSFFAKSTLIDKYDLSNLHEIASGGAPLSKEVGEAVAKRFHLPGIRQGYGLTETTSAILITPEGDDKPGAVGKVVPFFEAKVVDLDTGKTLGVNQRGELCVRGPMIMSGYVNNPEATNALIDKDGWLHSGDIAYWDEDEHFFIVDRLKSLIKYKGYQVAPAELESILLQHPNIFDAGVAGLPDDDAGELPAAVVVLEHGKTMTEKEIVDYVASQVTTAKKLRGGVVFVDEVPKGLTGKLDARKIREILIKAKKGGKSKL
#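 Biochemical qHTS of compounds, final roughly 60 µM downward over six points, against 10 nM purified firefly luciferase using Km concentrations of substrates (10 uM D-luciferin, 10 uM ATP) in Tris acetate pH 7.5 buffer; luminescence output.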
# NPC1 prom act: NPC1 promoter activation | Huh7 NPC1 promoter luciferase reporter, 24 h | Potency, µM (series often up to 9.22 µM), inactives show top-dose activation, hits mostly activators | hit rate 2.4% among 320,000; note: % of control where 0% means no effect; nearly all actives have a fitted effect of over 60% in size
#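 Luminescence from an NPC1 promoter-driven luciferase reporter in stably transfected Huh7 cells was measured after 24 h compound treatment at 37 °C, followed by 10 min ambient incubation with luciferase detection reagent.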
# SMN2 splice enh: enhancers of SMN2 splice variant expression; HEK293 SMN2-luciferase splicing reporter, luminescence, 30-36 h; Potency, µM (titrated, usually from 46.1 µM), for inactives: at the highest dose activity change, positive = activation, actives largely listed as activators; hit rate 2.8% among 210,000; AID 1458; note: % of control where 0% means no effect; nearly all actives have a fitted effect of over 55% in size
#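 HEK293 cells carry an SMN2 minigene-luciferase reporter in which exon 7 inclusion puts luciferase in frame. Cells were seeded at 2000 cells/well, attached for 10-12 hours, then exposed to compounds for 30-36 hours at 37C before ONE-Glo luminescence.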
# * hit, by the source's call; ? = inconclusive; . = not tested or not shown; [ ] = remark or other dose. Calls come from the whole dose curve; as a rule, active = well fitted curve in the direction sought with a large enough effect; inconclusive = small, poorly fitted or top-dose-only effect, or another doubt; inactive = no such curve, though single readings can be large; an effect the other way counts as inactive or inconclusive. Potency is the fitted concentration of half-maximal effect.
SMILES,Rab9 prom act,ELG1 genotox,FLuc counter,NPC1 prom act,SMN2 splice enh
Cn1c(C(=O)NCc2ccccc2)cc2oc3ccccc3c21,?,7%,13µM*,17%,32µM*
Cc1cccc(C(=O)NC2(C(F)(F)F)N=C(c3ccccc3)N(C3CCCCC3)C2=O)c1 (stereo not given),.,.,1%,.,0%
Cc1noc(NS(=O)(=O)c2ccc(NC(=O)/C=C/c3ccc(C(C)C)cc3)cc2)c1C,-1%,1%,11µM*,-1%,.
Cc1cc(C)c2oc(-c3cccc(NC(=O)c4ccc(F)cc4)c3)nc2c1,13%,2%,-14%,0%,-26%
COc1cc(/C=N/Nc2nncc3ccccc23)cc(OC)c1OC,?,?,8.5µM*,1.6µM*,.
CN(C)c1ccc(C(=O)c2ccccc2)cc1,3.2µM*,17%,11µM*,?,29%
Cc1ccc2nc(Nc3ccc(C)c(F)c3)c3nncn3c2c1,.,.,2%,.,3%
CCCc1cc2c(=O)c(-c3ccccn3)c(C)oc2cc1O,3%,11%,?,13%,0%
Cc1ccc(C(=O)CN2C(=O)c3ccccc3S2(=O)=O)cc1,-40%,-6%,?,-37%,.
COC(=O)c1ccc2c(CCO)c[nH]c2c1,29%,?,24µM*,?,.
COc1ccc(-c2c(C)c3ccc(OCC(C)=O)cc3oc2=O)cc1,2.2µM*,-6%,24µM*,2.8µM*,?
CCOC(=O)CC(NS(=O)(=O)c1ccc2[nH]c(=O)sc2c1)c1ccc(C)cc1 (stereo not given),0%,-5%,0%,1%,.
O=C(COc1ccc(Cl)cc1Cl)NC(=S)N1CCCc2ccccc21,4%,3%,27µM*,-26%,-29%
CCCCN1CC(=O)N2[C@H]3c4ccccc4OC[C@@H]3[C@H](C(=O)OCC)[C@]2(C)C1=O,.,3%,.,.,.
Cc1noc(NS(=O)(=O)c2ccc(N/C=C\C(=O)c3ccc(Br)cc3)cc2)c1C,-10%,1%,27µM*,3%,.
COCC(=O)Nc1cc(C(=O)Nc2ccccc2C)ccc1Cl,6%,4%,?,7%,11%
COc1ccc(CN=C(C)c2c(C(F)(F)F)[nH]n(-c3nc4ccccc4s3)c2=O)cc1,4µM*,15µM*,6.7µM*,?,-22%
O=C(O)c1cc(S(=O)(=O)Nc2ccc3c(c2)OCCO3)c(Cl)cc1Cl,4%,9.2µM*,?,2%,-12%
COCCn1c(SCC(=O)N2CCC(C)CC2)nc2ccccc2c1=O,5%,-1%,0%,-3%,-12%
CNc1nnc(CSc2nc3ccccc3s2)s1,?,?,?,24%,?
CC(C)Oc1cccc(-c2cc(C(=O)N3CCN(c4ncccn4)CC3)c3ccccc3n2)c1,17%,-12%,1.3µM*,24%,29%
CCOc1ccc(/C=C/C(=O)NC2CCCCC2)cc1,17%,7%,?,19%,.
Cc1ccc(-c2cc(C(=O)NC3CCCC3)no2)cc1,2µM*,?,2.1µM*,0.56µM*,.
COc1ccc(CCC(=O)OCC(=O)N(CC(C)C)c2c(N)n(Cc3ccccc3)c(=O)[nH]c2=O)cc1,-4%,1%,5%,-5%,.
CNC(=O)COc1ccccc1C(=O)Nc1ccc2c(c1)oc1ccccc12,-38%,1%,3.8µM*,-18%,-12%
SMILES,Rab9 prom act,ELG1 genotox,FLuc counter,NPC1 prom act,SMN2 splice enh
S=C(Nc1cccc(Cl)c1)NC1CCCCC1,4%,-1%,?,2%,3%
CC(=O)c1cc(F)c(N2CCN(C(=O)c3ccco3)CC2)cc1C,8%,19%,-18%,10%,13%
O=C(Nc1sc2c(c1C(=O)O)CCCC2)c1ccc(Cl)cc1,27%,-2%,19µM*,25%,.
CC(=O)NCCc1cc2ccc(C)c(C)c2[nH]c1=O,-6%,17%,3%,-2%,?
Cc1cc(C)nc(Nc2n[nH]c(-c3ccccc3Cl)n2)n1,?,?,6.7µM*,?,14µM*
COc1ccc([N+](=O)[O-])cc1NS(=O)(=O)Cc1ccccc1,-4%,-3%,1%,-4%,.
Cc1ccc(-n2ncc3c(NCCCn4ccnc4)ncnc32)cc1,.,.,12µM*,.,.
O=C(Nc1ccc2c(c1)OCO2)c1cnn2cccnc12,1.6µM*,4.1µM*,9.5µM*,2.2µM*,11µM*
Cc1nc2cnc(N(C)C)nc2n(Cc2ccc(F)cc2)c1=O,.,.,.,.,-16%
O=C(Nc1ccc(CN2CCOCC2)cc1)c1cccc(F)c1,2.8µM*,16µM*,9.5µM*,2.8µM*,13µM*
Cc1ccc(NC(=O)/C=C/c2ccco2)cc1F,.,.,5.4µM*,.,.
O=C(N/N=C/c1ccc([N+](=O)[O-])cc1)c1ccc(COc2ccccc2-c2ccccc2)cc1,-8%,0%,-3%,1%,13%
C/C(=N\Nc1cccc2cccnc12)c1ccc(N)cc1,2.2µM*,?,4.3µM*,2.8µM*,11µM*
O=C(Nc1nnc(C2CCCCC2)s1)c1ccco1,2µM*,?,?,4µM*,?
Cc1ccnc(NC(=O)c2cccc(NC(=O)Cc3ccccc3)c2)c1,-2%,8%,?,-1%,.
N#C/C(=C\c1cccnc1)c1nc2c(s1)CCCC2,4µM*,16µM*,12µM*,3.5µM*,13µM*
COc1cc(O)c2c(=O)c3c(O[C@H]4O[C@@H](CO)[C@H](O)[C@@H](O)[C@@H]4O)ccc(O)c3oc2c1,.,1%,.,.,.
COc1cccc(NC(=O)CN2CCc3ccccc3C2)c1,18%,1%,?,19%,.
C/C(=N\NC(=O)CNc1ccc(F)cc1)c1cc2ccccc2o1,3%,-6%,?,1%,-29%
Cc1ccccc1Cn1nnc(C(=O)Nc2ccc3c(c2)OCCO3)c1N,1.8µM*,18%,3µM*,2.8µM*,.
COC(=O)[C@@H](NC(=O)N1CCc2nc(-c3ccccc3)c3c(c2C1)CO[C@@H](C)C3)C(C)C,.,.,.,.,4%[9.22 µM]
Clc1ccc(-c2nc3n(n2)Cc2ccccc2-3)cc1,1.6µM*,?,0.54µM*,3.2µM*,0.5µM*
O=C(O)c1ccc(N=Nc2c(O)[nH]c3ccc(Br)cc23)cc1,?,18µM*,11µM*,1.3µM*,.
COc1cccc(C=Nc2ccc3c(c2)CCC3)c1O,-1%,6%,2.7µM*,-5%,.
COc1ccc(N(C(=O)c2cccnc2)S(=O)(=O)c2cc(OC)ccc2OC)cc1,-1%,1%,0%,1%,.
O=C(Nc1ccc(Cl)cc1)OCc1cncs1,?,7%,15µM*,?,-26%
C=CCOC(=O)c1c(C)nc2cc3c(cc2c1C)OCO3,24%,7%,17µM*,19%,?
COC(=O)[C@]1(C)CCC[C@@]2(C)C3CC[C@@]4(C)C[C@]3(CCC21)CC4=NO (stereo not given in full),-4%,-6%,-1%,-1%,.
Cc1cc(C(=O)COC(=O)CN(C)S(=O)(=O)c2ccc(Cl)cc2)c(C)n1CC1CCCO1 (stereo not given),1%,1%,19µM*,9%,-7%
